Results: the supplement of paper PMC11732987, “Enantioselective OTUD7B fragment discovery through chemoproteomics screening and high-throughput optimisation” (Communications Chemistry, 2025)

Assays:
Test in all cases: log2 ratio of Biotin-Ahx-Ub-VS probe labelling (fragment/DMSO); higher = less target engagement (more negative = stronger competition), active = hit call of the paper (q ≤ 0.05, log2 ratio ≤ -1)
Settings in all cases: compound concentration: 200 uM; treatment time: 3 h
[1] = biological target: T1, USP42 (UniProt Q9H9J4)
T1 sequence (whole entry): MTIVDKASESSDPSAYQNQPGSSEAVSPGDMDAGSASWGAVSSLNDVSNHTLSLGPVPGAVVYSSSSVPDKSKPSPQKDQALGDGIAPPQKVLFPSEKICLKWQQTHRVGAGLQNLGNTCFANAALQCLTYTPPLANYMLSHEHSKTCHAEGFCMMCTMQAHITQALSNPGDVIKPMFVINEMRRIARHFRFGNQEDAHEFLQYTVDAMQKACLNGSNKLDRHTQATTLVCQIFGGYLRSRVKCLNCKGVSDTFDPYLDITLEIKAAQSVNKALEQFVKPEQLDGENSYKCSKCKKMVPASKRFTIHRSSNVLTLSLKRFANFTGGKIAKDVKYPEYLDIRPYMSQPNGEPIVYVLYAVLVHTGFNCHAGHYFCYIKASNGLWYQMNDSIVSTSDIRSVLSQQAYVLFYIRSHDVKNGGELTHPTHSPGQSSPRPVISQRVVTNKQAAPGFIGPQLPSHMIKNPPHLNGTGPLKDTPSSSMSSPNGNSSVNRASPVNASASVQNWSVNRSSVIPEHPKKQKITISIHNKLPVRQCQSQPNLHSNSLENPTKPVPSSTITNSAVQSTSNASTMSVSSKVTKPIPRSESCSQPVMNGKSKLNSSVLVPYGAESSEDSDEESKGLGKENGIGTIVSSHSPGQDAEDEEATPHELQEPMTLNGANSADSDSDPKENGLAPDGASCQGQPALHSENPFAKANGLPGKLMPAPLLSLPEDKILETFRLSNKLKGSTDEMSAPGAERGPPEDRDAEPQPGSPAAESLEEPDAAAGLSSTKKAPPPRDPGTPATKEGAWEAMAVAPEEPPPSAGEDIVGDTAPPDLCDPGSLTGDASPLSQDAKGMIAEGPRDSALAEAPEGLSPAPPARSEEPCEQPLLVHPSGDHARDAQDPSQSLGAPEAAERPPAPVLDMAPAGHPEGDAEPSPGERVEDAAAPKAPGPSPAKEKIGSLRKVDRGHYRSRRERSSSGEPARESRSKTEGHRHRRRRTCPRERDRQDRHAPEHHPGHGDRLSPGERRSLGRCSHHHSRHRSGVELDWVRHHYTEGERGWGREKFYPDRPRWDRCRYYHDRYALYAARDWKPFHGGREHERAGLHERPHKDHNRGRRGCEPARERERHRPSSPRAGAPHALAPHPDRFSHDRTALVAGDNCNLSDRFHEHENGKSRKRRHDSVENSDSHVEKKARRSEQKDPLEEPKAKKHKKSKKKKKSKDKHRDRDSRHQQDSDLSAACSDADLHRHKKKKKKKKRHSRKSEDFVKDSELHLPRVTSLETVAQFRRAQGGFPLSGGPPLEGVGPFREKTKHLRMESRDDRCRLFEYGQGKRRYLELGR
Summary of the method: (§1)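 HEK293T lysate (495 µg per sample, in Tris/CHAPS/IGEPAL buffer with protease inhibitors) was treated in triplicate with fragment at 200 µM or with DMSO for 3 h. It was then treated with Biotin-Ahx-Ub-VS (0.5 µM final) for 1 h. Labelled DUBs were NeutrAvidin-enriched, digested with LysC and trypsin, and run by diaPASEF LC-MS/MS. Spectronaut label-free quantities were global-median-normalised. Values are average log2 ratios fragment/DMSO by unpaired t-test, using proteins with ≥2 unique peptides.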

[2] = biological target: USP46 (UniProt P62068)
Summary of the method: as §1

[3] = biological target: T2, USP47 (UniProt Q96K76)
T2 sequence (whole entry): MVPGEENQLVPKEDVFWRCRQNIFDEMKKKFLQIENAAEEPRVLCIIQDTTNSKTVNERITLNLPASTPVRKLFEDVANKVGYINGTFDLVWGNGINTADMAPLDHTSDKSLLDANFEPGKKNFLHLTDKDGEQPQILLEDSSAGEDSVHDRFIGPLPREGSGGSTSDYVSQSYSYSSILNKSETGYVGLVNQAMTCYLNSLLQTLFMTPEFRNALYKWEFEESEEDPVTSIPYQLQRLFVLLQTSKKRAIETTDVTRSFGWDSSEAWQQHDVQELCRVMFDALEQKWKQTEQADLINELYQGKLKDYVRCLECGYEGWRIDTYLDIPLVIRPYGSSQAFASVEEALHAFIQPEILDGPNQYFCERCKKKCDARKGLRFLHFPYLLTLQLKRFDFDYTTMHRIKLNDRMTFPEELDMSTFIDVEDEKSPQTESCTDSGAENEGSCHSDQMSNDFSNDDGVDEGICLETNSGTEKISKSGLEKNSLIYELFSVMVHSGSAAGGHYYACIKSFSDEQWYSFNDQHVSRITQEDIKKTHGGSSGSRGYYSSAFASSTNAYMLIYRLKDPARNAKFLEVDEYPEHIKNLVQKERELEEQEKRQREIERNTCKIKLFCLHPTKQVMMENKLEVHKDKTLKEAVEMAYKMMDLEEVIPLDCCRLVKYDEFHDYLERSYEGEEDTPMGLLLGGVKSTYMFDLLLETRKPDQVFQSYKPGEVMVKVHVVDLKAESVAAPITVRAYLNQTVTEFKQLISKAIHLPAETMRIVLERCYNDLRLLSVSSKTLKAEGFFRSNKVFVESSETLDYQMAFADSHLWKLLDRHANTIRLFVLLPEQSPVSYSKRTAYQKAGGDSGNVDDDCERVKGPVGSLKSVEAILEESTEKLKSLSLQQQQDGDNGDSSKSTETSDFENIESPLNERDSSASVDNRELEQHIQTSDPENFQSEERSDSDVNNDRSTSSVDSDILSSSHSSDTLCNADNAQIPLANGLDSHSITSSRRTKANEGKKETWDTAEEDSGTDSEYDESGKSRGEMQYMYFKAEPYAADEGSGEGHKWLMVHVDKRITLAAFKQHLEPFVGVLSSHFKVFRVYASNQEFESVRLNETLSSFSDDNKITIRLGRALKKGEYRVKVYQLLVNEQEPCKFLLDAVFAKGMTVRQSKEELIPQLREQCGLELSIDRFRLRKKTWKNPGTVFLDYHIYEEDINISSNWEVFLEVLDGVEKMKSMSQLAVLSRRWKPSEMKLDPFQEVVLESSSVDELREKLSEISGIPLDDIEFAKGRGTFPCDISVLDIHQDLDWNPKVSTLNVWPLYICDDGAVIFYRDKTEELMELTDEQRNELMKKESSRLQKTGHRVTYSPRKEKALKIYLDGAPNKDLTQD
Summary of the method: as §1

[4] = biological target: T3, USP48 (UniProt Q86UV5)
T3 sequence (whole entry): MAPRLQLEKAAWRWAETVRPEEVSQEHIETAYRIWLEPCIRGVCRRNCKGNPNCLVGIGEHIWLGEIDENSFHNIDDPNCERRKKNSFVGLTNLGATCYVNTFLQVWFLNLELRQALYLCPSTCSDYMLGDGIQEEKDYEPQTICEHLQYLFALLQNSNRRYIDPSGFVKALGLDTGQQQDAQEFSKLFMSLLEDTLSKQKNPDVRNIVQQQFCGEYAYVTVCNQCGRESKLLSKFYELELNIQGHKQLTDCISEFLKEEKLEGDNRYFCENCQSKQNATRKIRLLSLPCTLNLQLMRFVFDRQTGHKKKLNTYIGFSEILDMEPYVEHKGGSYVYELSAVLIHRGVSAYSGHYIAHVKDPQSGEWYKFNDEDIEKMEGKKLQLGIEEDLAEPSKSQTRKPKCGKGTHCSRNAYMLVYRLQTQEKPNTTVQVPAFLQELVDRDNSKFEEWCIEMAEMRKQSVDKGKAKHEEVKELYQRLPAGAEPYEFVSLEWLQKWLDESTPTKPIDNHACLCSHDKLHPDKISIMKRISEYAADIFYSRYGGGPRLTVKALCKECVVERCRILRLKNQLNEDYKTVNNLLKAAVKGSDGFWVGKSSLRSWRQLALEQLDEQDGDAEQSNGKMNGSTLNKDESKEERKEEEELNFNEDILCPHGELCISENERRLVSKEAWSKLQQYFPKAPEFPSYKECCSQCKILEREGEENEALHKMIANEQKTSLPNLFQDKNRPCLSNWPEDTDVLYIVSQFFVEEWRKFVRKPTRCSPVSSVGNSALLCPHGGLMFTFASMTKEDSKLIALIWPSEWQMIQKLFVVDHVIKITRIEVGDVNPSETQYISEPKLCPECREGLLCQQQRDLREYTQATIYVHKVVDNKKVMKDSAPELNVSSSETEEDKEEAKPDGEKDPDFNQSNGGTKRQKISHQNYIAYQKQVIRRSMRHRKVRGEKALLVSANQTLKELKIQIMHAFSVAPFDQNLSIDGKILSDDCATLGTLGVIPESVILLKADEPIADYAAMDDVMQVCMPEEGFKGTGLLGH
Summary of the method: as §1

[5] = biological target: T4, USP5 (UniProt P45974)
T4 sequence (whole entry): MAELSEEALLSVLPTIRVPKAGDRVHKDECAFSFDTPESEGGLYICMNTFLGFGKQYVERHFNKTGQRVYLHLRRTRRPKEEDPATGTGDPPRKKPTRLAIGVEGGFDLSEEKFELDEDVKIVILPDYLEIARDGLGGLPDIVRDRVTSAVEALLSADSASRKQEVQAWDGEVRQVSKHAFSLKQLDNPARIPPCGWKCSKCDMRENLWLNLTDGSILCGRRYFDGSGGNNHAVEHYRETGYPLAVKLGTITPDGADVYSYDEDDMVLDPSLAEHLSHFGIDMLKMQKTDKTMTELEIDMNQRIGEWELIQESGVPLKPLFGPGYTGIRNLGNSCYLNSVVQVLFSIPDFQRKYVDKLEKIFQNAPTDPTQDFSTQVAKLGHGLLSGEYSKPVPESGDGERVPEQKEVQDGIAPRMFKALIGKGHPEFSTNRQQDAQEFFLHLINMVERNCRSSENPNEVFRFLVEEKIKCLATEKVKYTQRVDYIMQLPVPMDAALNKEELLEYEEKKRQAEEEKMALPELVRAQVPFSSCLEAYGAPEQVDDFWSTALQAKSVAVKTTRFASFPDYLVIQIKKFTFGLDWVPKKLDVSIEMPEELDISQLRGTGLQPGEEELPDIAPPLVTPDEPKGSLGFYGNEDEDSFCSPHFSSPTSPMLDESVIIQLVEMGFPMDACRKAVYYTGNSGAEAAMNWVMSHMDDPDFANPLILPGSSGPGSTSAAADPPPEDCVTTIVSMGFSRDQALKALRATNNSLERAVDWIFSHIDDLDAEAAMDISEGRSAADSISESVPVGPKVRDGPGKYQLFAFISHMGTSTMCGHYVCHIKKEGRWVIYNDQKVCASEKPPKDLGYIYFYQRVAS
Summary of the method: as §1

[6] = biological target: USP54 (UniProt Q70EL1)
Summary of the method: as §1

[7] = biological target: USP7 (UniProt Q93009)
Summary of the method: as §1

[8] = biological target: T5, USP8 (UniProt P40818)
T5 sequence (whole entry): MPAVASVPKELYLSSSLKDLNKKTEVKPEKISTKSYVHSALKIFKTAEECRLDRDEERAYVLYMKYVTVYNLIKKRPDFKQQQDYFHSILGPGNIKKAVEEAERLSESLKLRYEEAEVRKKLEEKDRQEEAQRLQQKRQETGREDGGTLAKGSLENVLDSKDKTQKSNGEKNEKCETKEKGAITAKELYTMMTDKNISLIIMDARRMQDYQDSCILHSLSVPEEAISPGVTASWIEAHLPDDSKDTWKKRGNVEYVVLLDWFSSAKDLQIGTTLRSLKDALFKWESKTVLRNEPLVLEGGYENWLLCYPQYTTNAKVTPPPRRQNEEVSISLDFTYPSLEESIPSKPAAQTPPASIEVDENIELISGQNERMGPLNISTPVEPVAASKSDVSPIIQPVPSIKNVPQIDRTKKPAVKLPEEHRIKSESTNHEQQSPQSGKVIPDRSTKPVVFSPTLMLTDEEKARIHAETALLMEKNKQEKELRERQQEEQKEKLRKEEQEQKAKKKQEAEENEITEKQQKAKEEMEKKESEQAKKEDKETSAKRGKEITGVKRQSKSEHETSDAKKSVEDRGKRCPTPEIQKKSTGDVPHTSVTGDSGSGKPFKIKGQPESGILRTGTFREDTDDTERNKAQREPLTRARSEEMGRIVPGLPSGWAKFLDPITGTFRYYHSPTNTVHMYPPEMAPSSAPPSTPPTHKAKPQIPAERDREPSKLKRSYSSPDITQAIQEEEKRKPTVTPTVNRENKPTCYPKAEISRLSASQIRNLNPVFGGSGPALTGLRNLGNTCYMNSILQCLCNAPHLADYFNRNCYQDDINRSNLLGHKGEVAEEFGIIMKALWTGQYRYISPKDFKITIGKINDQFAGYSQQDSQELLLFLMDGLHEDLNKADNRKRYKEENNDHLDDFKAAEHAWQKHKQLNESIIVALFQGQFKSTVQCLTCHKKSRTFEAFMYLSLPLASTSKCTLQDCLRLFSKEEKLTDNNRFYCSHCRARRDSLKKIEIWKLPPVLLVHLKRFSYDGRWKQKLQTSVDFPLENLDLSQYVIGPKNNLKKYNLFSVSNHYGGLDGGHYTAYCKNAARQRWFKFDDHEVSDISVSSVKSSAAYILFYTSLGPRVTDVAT
Summary of the method: as §1

[9] = biological target: USP9X (UniProt Q93008)
Summary of the method: as §1

[10] = biological target: UniProt O00487
Summary of the method: as §1

Measured: log2 ratio of Biotin-Ahx-Ub-VS probe labelling

Chain of UniProt O00487 (O00487 whole entry): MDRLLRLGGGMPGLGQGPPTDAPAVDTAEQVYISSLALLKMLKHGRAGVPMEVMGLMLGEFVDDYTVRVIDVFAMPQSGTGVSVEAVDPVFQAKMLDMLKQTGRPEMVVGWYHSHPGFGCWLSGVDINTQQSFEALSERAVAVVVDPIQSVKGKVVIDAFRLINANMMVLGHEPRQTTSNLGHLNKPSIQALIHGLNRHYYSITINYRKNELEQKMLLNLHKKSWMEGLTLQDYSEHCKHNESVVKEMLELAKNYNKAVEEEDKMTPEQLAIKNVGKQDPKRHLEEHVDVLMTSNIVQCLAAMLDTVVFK
Chain of USP46 (P62068 whole entry): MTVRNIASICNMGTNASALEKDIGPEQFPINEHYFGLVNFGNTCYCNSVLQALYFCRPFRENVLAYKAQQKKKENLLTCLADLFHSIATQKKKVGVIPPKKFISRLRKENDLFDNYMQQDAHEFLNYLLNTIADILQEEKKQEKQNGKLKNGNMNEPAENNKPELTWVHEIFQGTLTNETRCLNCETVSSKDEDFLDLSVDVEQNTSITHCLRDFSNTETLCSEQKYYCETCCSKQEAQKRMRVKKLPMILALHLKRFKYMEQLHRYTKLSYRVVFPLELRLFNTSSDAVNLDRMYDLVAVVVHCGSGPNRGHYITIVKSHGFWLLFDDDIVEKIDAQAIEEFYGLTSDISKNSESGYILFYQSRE
Chain of USP9X (Q93008 whole entry): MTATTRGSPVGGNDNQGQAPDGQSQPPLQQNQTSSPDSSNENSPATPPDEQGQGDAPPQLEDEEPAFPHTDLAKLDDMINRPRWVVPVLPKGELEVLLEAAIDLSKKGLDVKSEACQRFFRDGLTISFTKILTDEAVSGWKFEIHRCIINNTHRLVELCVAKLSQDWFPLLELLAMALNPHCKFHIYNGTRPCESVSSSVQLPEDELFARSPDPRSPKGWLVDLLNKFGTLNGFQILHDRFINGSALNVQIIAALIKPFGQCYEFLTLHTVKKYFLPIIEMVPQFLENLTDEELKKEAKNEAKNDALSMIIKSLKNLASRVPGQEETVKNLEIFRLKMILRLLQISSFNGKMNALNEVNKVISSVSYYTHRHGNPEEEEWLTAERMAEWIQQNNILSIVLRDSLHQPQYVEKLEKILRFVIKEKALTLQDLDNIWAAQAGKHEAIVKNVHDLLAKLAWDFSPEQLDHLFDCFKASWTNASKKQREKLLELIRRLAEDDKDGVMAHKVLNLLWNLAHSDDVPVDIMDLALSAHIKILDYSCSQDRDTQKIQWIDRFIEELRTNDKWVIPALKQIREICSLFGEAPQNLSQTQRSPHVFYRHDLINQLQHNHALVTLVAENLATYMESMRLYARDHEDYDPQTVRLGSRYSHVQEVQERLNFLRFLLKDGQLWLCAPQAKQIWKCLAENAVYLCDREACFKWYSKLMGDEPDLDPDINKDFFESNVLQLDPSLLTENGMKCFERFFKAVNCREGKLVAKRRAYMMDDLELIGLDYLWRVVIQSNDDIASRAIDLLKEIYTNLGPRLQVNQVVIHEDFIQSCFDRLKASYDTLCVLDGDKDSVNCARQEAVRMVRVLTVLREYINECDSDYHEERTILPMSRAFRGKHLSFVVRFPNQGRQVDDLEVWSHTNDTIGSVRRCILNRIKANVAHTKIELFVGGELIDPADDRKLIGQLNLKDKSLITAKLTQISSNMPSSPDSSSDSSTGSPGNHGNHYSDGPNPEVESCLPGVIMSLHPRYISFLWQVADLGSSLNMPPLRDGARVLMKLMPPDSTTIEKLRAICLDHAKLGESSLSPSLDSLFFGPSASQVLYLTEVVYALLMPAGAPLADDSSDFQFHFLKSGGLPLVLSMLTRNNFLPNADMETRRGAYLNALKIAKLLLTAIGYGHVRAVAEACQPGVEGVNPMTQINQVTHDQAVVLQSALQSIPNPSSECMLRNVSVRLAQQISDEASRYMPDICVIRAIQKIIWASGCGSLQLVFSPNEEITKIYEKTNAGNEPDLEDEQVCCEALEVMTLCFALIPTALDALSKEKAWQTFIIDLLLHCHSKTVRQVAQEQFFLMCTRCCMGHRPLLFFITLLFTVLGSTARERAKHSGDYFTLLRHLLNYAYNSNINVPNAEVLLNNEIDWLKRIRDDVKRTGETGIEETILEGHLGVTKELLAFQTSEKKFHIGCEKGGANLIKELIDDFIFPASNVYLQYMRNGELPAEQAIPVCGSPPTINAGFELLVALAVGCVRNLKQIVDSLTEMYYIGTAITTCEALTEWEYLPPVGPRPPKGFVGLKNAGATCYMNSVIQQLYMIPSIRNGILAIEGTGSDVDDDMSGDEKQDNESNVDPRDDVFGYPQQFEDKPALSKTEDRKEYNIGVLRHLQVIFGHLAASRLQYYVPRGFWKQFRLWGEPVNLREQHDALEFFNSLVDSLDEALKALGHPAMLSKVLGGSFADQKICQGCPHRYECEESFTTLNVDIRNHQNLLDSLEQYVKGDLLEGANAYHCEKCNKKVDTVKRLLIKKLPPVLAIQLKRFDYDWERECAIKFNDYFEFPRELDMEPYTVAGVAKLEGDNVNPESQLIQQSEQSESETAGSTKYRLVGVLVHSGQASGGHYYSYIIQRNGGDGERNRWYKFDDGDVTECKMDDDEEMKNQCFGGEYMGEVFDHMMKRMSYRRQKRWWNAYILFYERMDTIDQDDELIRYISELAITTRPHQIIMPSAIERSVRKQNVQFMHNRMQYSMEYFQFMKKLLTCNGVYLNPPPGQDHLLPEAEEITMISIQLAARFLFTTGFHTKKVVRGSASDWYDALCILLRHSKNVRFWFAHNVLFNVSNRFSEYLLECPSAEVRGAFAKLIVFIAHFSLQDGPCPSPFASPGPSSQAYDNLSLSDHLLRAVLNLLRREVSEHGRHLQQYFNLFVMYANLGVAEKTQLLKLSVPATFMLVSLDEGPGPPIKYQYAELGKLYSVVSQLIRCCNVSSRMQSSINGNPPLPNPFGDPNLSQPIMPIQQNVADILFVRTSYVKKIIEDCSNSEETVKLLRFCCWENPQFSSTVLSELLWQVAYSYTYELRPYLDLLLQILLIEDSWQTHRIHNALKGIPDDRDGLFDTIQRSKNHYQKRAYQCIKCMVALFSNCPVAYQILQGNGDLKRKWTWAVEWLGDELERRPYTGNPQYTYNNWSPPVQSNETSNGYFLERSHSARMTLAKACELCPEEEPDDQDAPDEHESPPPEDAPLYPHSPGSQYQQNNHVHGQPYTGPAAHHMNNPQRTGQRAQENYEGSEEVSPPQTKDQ
Chain of USP7 (Q93009 whole entry, looked up): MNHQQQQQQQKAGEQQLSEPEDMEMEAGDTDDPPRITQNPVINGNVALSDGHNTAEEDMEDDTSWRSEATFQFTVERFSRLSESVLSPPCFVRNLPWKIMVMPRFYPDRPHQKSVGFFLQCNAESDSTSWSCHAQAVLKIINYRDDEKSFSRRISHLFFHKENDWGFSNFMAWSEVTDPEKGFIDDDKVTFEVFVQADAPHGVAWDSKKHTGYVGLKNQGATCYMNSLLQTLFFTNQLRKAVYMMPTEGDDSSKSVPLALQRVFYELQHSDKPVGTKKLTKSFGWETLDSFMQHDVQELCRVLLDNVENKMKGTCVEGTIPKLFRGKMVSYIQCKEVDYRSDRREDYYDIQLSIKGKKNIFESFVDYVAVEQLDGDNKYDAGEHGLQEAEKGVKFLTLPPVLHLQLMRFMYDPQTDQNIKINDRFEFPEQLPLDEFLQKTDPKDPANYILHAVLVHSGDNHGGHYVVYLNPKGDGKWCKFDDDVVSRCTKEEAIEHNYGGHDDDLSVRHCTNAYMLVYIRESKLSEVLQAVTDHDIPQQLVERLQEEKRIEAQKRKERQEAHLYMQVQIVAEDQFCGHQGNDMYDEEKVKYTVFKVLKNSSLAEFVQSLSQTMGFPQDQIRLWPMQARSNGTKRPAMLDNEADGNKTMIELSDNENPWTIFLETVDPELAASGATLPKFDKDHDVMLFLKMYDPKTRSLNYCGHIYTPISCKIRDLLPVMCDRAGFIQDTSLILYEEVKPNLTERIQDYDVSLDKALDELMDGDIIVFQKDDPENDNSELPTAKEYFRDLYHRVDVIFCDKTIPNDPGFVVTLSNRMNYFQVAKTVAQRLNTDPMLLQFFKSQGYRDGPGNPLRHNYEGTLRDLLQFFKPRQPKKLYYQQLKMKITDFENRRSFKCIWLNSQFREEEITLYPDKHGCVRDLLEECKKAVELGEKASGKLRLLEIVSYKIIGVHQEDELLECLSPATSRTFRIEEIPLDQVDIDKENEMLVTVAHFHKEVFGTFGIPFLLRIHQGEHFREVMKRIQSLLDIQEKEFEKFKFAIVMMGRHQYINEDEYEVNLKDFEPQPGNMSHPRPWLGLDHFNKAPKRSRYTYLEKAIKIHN

Cc1nc(-c2cccc(NC(=O)CCl)c2)cs1
inactive: [1] 0.339 | [2] -0.382 | [3] -0.123 | [4] -0.43 | [5] -0.284 | [6] 0.0451 | [7] -0.163 | [8] -0.282 | [9] -0.362 | [10] -0.0542
